Data on 37 compounds can be found in PubChem BioAssay (NCI).

Several values for one entry are separate records, joined by “and”; a condition that tells them apart may be missing. Equal entries are not always repeated. Compounds without any hit were thinned out: in the full panel of roughly 83,000, 20% have a hit.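 The test compound was applied at a single concentration to cells in 96-well plates for 48 hours, and percent growth was recorded.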 Activity calls are given as the source filed them.

The subject of the first experiment is COLO 205 colon. Nature of the experiment: NCI-60 one-dose screen, 48 h (100 = growth as untreated, 0 = no growth, -100 = all killed). The note with it: 10 µM. How it is done: Cells are grown in 96 well plates and exposed to the test compound for 48 hours. Compounds are tested at a single concentration, which is 10^-5 M for most compounds. The reported endpoint is percent growth (GI% or GIPRCNT), where numbers from 0 - 100% represent growth inhibition, and numbers from -100% - 0 represent cell death. For example, a value of 40 represents 60% growth inhibition. A value of 0 means no net growth occurred over the course of the experiment. A value of -40 indicates 40% of cells at the beginning of the experiment died by the end of the experiment. A value of -100 means all cells are dead at the end of the experiment.
NCI-60 Human Tumor Cell Lines Screen was performed using the standard one-dose NCI protocol, which is described in more detail at https://dtp.cancer.gov/discovery_development/nci-60/default.htm.
Compounds with GIPRCNT values below 10 were considered active. Activity score was based on GIPRCNT using the following formula: […]
Score is 0 for GIPRCNT values of 100 or above, 50 for GIPRCNT values of 0, and 100 for GIPRCNT values of -100.
For `O=C(O)c1c(Cl)c(Cl)c(Cl)c(Cl)c1-c1c2cc(I)c(=O)c(I)c-2oc2c(I)c(O)c(I)cc12`, the growth was 121% (inactive) and 108% (inactive) and 119% (inactive).

As to `O=C(Nc1cccc(Br)c1)Oc1cccc2cccnc12`, the growth was 117% (inactive).

As to `O=C(Nc1c(Cl)cccc1Cl)Oc1cccc2cccnc12`, the growth is 52.4% (inactive).

Still in this experiment, the particulars now being: 10 µM unless noted.
Turning to `NC1=CC(=O)c2ccccc2C1=O`, the growth was 104% (inactive).

As for `O=C(CC1(O)C(=O)Nc2c(Cl)ccc(Cl)c21)c1ccc(Cl)cc1Cl` (stereo not given), the growth is 97.5% (inactive).

For `CC(=Nc1ccc(N(C)C)cc1)c1ccccc1`, the growth was 13.2% (inactive).

With `O=C1N[C@H]2[C@H](CS[C@H]2CCCCC(=O)N(CCP(c2ccccc2)c2ccccc2)CCP(c2ccccc2)c2ccccc2)N1`, the growth is 29.9% (inactive).

In the case of `O=C(Nc1cccc(Br)c1)Oc1ccc(Cl)c2cccnc12`, the growth was 55.8% [100 µM] (inactive).

Consider `O=C(Oc1cccc2cccnc12)c1ccccc1`, for which the growth was 84.8% (inactive) and 106% (inactive).

For `Nc1ncnc2c1ncn2C1OC(CO)C(O)C1O` (stereo not given), the growth was 121% (inactive) and 100% (inactive).

`NC(=O)/C=C/C(=O)c1c(Cl)cccc1Cl`: the growth was -89.6% (active).

On to `NC(=S)N/N=C\c1nccc2c(C(F)(F)C(F)(F)C(F)(F)F)cccc12`, for which the growth is 16.5% (inactive).

With `CCOC(=O)/C=C/c1ccc([N+](=O)[O-])o1`, the growth is 40.9% (inactive).

For the compound `CNC(=O)N/N=C/c1ccc([N+](=O)[O-])o1`, the growth was 109% (inactive).

Regarding `Cc1ccc(NS(=O)(=O)c2ccc(C)cc2)cc1`, the growth is 111% (inactive) and 103% (inactive).

On to `COc1cc(/C=C(/C)C[N+](=O)[O-])ccc1O`, for which the growth was 86.8% (inactive).

Turning to `O=C(Nc1ccc(F)cc1)ON=C1CCCCC1`, the growth is 125% [100 µM] (inactive).

In the case of `Cc1ccc2c(ccc3c[n+]4c5ccccc5ccc4n32)c1`, the growth is -34.2% (active).

On to `CC(C)c1ccc2nc3ccc(C(=O)NCCN4CCN(c5ccccc5)CC4)cn3c(=O)c2c1`, for which the growth was 45.8% (inactive).

Take `COC(=O)c1nc(=S)[nH]c(C(=O)OC)c1C(=O)c1ccc2ccccc2c1`: the growth was 96.8% (inactive).

Turning to `CCOC(=O)/C(=C\c1ccc(-c2ccccc2)cc1)C(C)=O`, the growth is 104% (inactive).

`CCCCCCCCCCCCCCCCOP(=O)([O-])OCC[N+](C)(C)C`: the growth was 10.6% (inactive).

On to `O=C(/C=C/C=C/c1ccccc1)c1ccco1`, for which the growth is 103% (inactive).

In the case of `O=[N+]([O-])c1ccc2c(N=Nc3ccc4ccccc4c3O)c(O)cc(S(=O)(=O)O)c2c1`, the growth is 104% (inactive).

Consider `Cc1cc(C(C)(CC(C)C)c2ccc(O)c(C)c2)ccc1O`, for which the growth is 125% (inactive).

Regarding `C=C(Cl)C(=NC(C)(C)C)Nc1ccccc1C`, the growth is 55.2% (inactive).

`O=C1c2cccnc2-c2nccc3c2c1nc1cc(Br)ccc13`: the growth is -85.6% (active) and -85% (active).

Take `CCC(CC)COC(=O)c1ccc(O)c(O)c1`: the growth was 95.7% (inactive).

For the compound `CC1OC2CC(=O)OC2C2=C1C(=O)c1c(O)cccc1C2=O` (stereo not given), the growth is -87.2% (active).

Regarding `Oc1ccc(/C=N/NC(=S)Nc2ccccc2)nc1`, the growth was 24.4% (inactive).

`S=C(NCCNC(=S)[S][Sn]([c]1ccccc1)([c]1ccccc1)[c]1ccccc1)[S][Sn]([c]1ccccc1)([c]1ccccc1)[c]1ccccc1`: the growth is -91.3% (active).

For `NC(N)=N/N=C/c1ccc([N+](=O)[O-])o1`, the growth is 3.2% (active).

Regarding `O=C(O)C1C2CC3C(OC(=O)C31)C2Br` (stereo not given), the growth was 97.1% (inactive) and 103% (inactive).

With `CCCCCCCCCCCCCCCCCCOP(=O)([O-])OC1CC[N+](C)(C)CC1`, the growth was -34.2% (active) and -30.8% (active).

With `C[N+](C)=c1ccc2nc3c(cc(NCCCNc4cc5oc6cc(=[N+](C)C)ccc-6nc5c5ccccc45)c4ccccc43)oc-2c1`, the growth is -64.9% (active).

Take `O=C1C=CC(=O)N1C1c2ccccc2-c2ccccc21`: the growth was 20% (inactive).

On to `O=C1NC(=O)/C(=C/C=C/c2ccccc2)S1`, for which the growth is 80.7% (inactive).

The same experiment, now with this note: 100 µM.
For `O=C(O)c1c(Cl)c(Cl)c(Cl)c(Cl)c1-c1c2cc(I)c(=O)c(I)c-2oc2c(I)c(O)c(I)cc12`, the growth was -59.9% (active).

Turning to `O=C(Nc1cccc(Br)c1)Oc1cccc2cccnc12`, the growth was 51.8% (inactive).

For `O=C(Nc1c(Cl)cccc1Cl)Oc1cccc2cccnc12`, the growth was 92.8% (inactive).
